LDHA block: inhibitors of human lactate dehydrogenase A. hit rate 0.15% among 480,000. P00338. activity change, % (values are at about 110 or 230 µM). AID 1347041. purified LDHA, NADH/diaphorase-resazurin fluorescence; stronger effect = lower value; in the data active means activity change below about -30%; inconclusive means mostly about -25% to -30%;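 further: plate controls were DMSO wells for no effect and wells without enzyme for full effect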
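Human LDH5 at 2 nM final in Tris HCl pH 7.4 with 0.06 mM NADH and 0.2 mM pyruvate, reacted 5 minutes at room temperature. Remaining NADH coupled via diaphorase/resazurin; resorufin fluorescence read at 0 and 20 minutes, normalized to enzyme-free and DMSO wells.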
IL-1B inflam inh: inflammasome signaling inhibition, IL-1 beta readout; hit rate 4.7% among 360,000; AID 743279; activity change, % at 57.5 µM; THP-1 LPS/ATP IL-1B secretion, AlphaLISA, 16 h; stronger effect = lower value; in the data active means activity change below about -50%; inconclusive means mostly about -30% to -49%
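THP-1 cells pretreated 1 hr with compounds (up to 57.5 uM final), then stimulated with LPS (250 ng/mL final) plus ATP (1.25 mM final); secreted IL-1B measured by AlphaLISA after 16 hr, decreased signal indicating inhibition.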
TDP1 cell CPT: DT40-hTDP1 cell growth loss with CPT; hit rate 12% among 420,000; chicken DT40 Tdp1-/-;hTDP1 cells + 20 nM CPT, ATP luminescence, 48 h; AID 686979; Potency, µM (doses to about 46.2 µM), inactives show top-dose activity change, negative = growth inhibition, usual class: inhibitors; further: potency means the concentration at half of the fitted maximal effect; nearly all actives have a fitted effect of over 55% in size
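Chicken DT40 Tdp1-/- cells complemented with human TDP1, 400 cells/well, exposed to compounds plus 20 nM camptothecin for at least 48 h at 37 C; viability read as ATP content by CellTiter-Glo luminescence.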
Gal4-VP16 FLuc: counter-screen for ROR gamma inhibitors: Gal4-VP16 reporter; Drosophila S2 Gal4-VP16 UAS-luciferase, luminescence, 20 h; Potency, µM (highest dose often 53.6 µM), for the others: at the highest dose activity, negative = inhibition, most hits filed as inhibitors; hit rate 3.5% among 310,000;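 further: Gal4-VP16 expression switched on by copper sulfate through the metallothionein promoter; potency means the concentration at half of the fitted maximal effect; nearly all actives have a fitted effect of over 50% in size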
TDP1 cell noCPT: qHTS for Inhibitors of human tyrosyl-DNA phosphodiesterase 1 (TDP1): qHTS in cells in absence of CPT | Potency, µM (titrated, usually from 46.2 µM), for inactives: at the highest dose activity change, negative = growth inhibition, hits mostly inhibitors | hit rate 15% among 420,000 | DT40 Tdp1-/- hTDP1 cells, no CPT, ATP luminescence, 48 h; further: potency means the concentration at half of the fitted maximal effect; nearly all actives have a fitted effect of over 55% in size
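Cells were dispensed at 400 per well, compounds added by pin tool, plates incubated ≥48 hr at 37 °C, then CellTiter-Glo added for 30 min at room temperature before luminescence reading. Line: DT40 Tdp1-/- complemented with hTDP1; camptothecin omitted.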
RORgamma inh: ROR gamma (mouse) transcription inhibition; hit rate 5.4% among 310,000; Potency, µM (highest dose often 53.6 µM), inactives show top-dose activity change, negative = inhibition, most hits filed as inhibitors; Drosophila S2 Gal4-RORgamma UAS-luciferase reporter, 20 h; P51450; further: potency means the concentration at half of the fitted maximal effect; nearly all actives have a fitted effect of over 60% in size
Target sequence (P51450 whole entry, looked up, the tested form may be a part): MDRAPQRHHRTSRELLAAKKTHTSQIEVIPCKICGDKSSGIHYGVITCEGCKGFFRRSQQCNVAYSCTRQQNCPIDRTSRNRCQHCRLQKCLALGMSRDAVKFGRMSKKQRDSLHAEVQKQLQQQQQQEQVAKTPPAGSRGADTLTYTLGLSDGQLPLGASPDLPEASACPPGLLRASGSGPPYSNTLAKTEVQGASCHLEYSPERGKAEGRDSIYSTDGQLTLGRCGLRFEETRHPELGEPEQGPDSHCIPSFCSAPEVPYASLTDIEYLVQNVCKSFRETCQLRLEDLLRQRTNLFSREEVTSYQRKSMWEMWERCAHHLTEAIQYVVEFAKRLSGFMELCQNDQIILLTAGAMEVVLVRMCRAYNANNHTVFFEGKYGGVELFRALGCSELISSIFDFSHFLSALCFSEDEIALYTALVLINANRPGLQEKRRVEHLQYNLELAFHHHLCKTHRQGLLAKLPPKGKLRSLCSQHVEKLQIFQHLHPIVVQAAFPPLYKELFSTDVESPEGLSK
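Compounds are pin-transferred onto Drosophila Schneider cells expressing a copper-inducible Gal4–ROR gamma transactivation domain fusion. After 1 hr, copper sulfate is added to 700 uM final; luciferase is read 20 hr later.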
Active calls of the source: *; i = inactive; ? = inconclusive; / = no result shown. Sampled rows, rich in hits. Any-hit rate of the full collection: about 18%. Unless noted, the call rests on the fitted dose curve; in most records, active means well fitted curve in the direction sought with a large enough effect; inconclusive means small, poorly fitted or top-dose-only effect, or another doubt; inactive means no such curve, though single readings can be large; an effect the other way counts as inactive or inconclusive. Unless noted, on the % scale 0 is the no-effect control and ±100 the full control effect.

SMILES	LDHA block	IL-1B inflam inh	TDP1 cell CPT	Gal4-VP16 FLuc	TDP1 cell noCPT	RORgamma inh
NCCCCCCNS(=O)(=O)c1ccc2c(Cl)cccc2c1	6.9	/	13.3µM*	28.2µM*	11.2µM*	?
Cc1nc(Nc2cccc(Cl)c2)c2oc3ccccc3c2n1	-2.4	-72.0*	16.4µM*	22.6%	20.6µM*	41.9%
COc1ccc(Oc2ccc(/C=N/NC(=O)c3cccnc3)cc2[N+](=O)[O-])cc1	-1.2	?	?	15.6%	20.6µM*	?
Cc1cccc(-n2ncc3c2CCCC3NC(=O)C2CCOCC2)c1C (stereo not drawn)	-7.4	i	?	?	14.6µM*	?
COc1ccc(NC(=O)COc2coc(CN3CCSCC3)cc2=O)cc1OC	13.3	/	/	/	/	/
CCCCc1ccc(-c2csc(/C(C#N)=C\c3ccc(C)o3)n2)cc1	2.6	-50.1*	-26.5%	0.8%	-4.2%	2.1%
CCCCC(=O)Nc1cccc(-c2nc3ccccc3o2)c1C	-7.0	/	/	/	/	/
COc1ccc(C(=O)Oc2ccccc2Cl)cc1Br	0.5	/	/	/	/	/
O=C1C(Cc2ccccc2)Nc2ncnc(N3CCc4ccccc4C3)c2N1Cc1ccc(Cl)cc1 (stereo not drawn)	1.4	-93.9*	?	/	?	/
CC(C)(C)c1ccc(O)c(C(C)(C)C)c1O	5.9	/	/	/	/	/
CCCSC1=N/C(=C\C=C\c2ccco2)C(=O)S1	11.6	-6.9	25.9µM*	3.9%	18.4µM*	-4.3%
COc1ccc(/C=C/C(=O)OCCN(C)C)cc1	3.4	/	/	/	/	/
COc1ccc(OC)c(CC2C(=O)Nc3ccc(Br)cc32)c1 (stereo not drawn)	12.6	/	10.3µM*	/	7.31µM*	/
CC(=O)Nc1cccc(C(=O)N/N=C/c2ccc(F)cc2)c1	-4.7	0.0	-1.2%	-17.0%	-7.8%	-29.8%
Cc1cccc(OCC(=O)N/N=C\c2cccn2C)c1C	-9.5	40.7	-1.6%	-2.1%	?	?
Oc1[nH]c2ccc(Br)cc2c1N=NC(=S)Nc1ccc(F)cc1	-6.5	-1.9	1.3µM*	7.94µM*	2.91µM*	0.794µM*
Cc1cc(C)c(NC(=O)CN2CCCN(c3ccc(C(F)(F)F)cn3)CC2)c(Cl)c1	0.9	/	/	/	/	/
CCc1cc(C(=O)N2CCc3c([nH]c4ccccc34)C2c2ccc(OC)cc2F)no1 (stereo not drawn)	-8.8	?	?	5.9%	23.1µM*	27.1%
Cc1ccc(OCc2ccc(C(=O)N3CCOCC3)cc2)cc1C	-3.8	-0.7	16.4µM*	-10.5%	20.6µM*	-10.5%
CCCCCCCNC(=O)C1(CC2CC(c3cccc(Br)c3)=NO2)CCNCC1 (stereo not drawn)	2.5	-101.6*	13µM*	-15.1%	16.4µM*	23.3%
Cc1cc(NC(=O)CCC(=O)N(c2ccccc2)C2(C(=O)NC3CCCCC3)CCCC2)no1	1.0	-61.2*	-21.9%	-5.1%	-28.6%	15.0%
Cc1nc2nc(C(F)(F)F)[nH]n2c(=O)c1Cc1ccc(Br)cc1	0.6	/	/	/	/	/
